# From PubChem
# Mdm2 MdmX PPI = inhibitors of human Mdm2-MdmX association, primary screen, cell-based, luminescence, split luciferase, SaOS-2, uHTS. Protein Mdm4 (Homo sapiens) + E3 ubiquitin-protein ligase Mdm2 (Homo sapiens), …. SaOS-2 split-luciferase Mdm2/MdmX complementation. inhibition, % at 8 µM. actives 3% (n = 330,000). AID 485346, 2010;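 active means inhibition of at least 50% at 8 µM in the primary screen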
# Target sequence (O15151 whole entry, looked up): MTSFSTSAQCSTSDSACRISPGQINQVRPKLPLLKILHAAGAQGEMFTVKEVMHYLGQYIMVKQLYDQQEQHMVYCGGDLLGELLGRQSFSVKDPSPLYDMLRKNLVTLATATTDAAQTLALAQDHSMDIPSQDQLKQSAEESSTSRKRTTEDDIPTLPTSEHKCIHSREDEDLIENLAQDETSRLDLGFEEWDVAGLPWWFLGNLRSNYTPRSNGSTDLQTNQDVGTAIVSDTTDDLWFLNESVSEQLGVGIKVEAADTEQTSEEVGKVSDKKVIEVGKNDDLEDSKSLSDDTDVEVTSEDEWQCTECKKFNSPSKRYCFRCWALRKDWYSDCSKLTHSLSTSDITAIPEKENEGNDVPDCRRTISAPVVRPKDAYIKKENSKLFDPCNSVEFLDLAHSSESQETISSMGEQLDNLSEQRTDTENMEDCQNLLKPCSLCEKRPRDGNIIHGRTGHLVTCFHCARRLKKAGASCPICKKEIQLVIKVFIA
# Target sequence (Q00987 whole entry, looked up): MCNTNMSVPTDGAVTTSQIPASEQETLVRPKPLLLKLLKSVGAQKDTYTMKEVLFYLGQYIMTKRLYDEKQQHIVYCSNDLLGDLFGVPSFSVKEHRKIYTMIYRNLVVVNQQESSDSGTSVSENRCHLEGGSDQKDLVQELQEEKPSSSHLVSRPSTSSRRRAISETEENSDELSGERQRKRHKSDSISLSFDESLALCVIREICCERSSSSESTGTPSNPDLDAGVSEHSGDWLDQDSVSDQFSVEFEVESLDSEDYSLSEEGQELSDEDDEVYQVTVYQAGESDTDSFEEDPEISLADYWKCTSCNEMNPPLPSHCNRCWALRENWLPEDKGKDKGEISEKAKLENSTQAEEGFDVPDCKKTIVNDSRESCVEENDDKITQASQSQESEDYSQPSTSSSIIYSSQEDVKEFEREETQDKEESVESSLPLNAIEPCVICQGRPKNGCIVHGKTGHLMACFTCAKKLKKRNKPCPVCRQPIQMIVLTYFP
# MPTP inh = mitochondrial permeability transition pore inhibitors, primary screen, biochemical, isolated mouse mitochondria, absorbance; Ca2+ swelling absorbance, 30 min; inhibition, % at 10 µM; AID 602449, 2012; actives 1.4% (n = 360,000);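 active means inhibition of 50% or more, scaled per plate between neutral and stimulator controls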;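 further: 0% = DMSO wells given calcium and 100% = 1 mM EGTA wells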
# Gli-Sufu antag = Gli-Sufu pathway antagonists, primary screen, luciferase luminescence, Sufu-KO-LIGHT cells, uHTS; Sufu-KO-LIGHT fibroblasts, Gli luciferase reporter luminescence; inhibition, % at 5 µM; actives 0.74% (n = 340,000); AID 588413, 2011;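 active means inhibition above about 55%, limit read from the data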;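 further: 0% = DMSO-treated cells and 100% = wells with medium but no cells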
# NR3A LBD binder = binders of NR3A ligand-binding domain, primary screen, biophysical, differential scanning fluorimetry, uHTS; NR3A LBD differential scanning fluorimetry, Tm shift; 0% = protein alone, 100% = glycine-bound protein; Tm shift relative to glycine control, % at 25 µM; actives 2.5% (n = 340,000);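 active means melting temperature shift of at least 10% of the positive control shift, at one fixed dose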
# Beta cell apopt = inhibitors of cytokine-induced beta cell apoptosis, primary screen, luminescence. AID 435005, 2010. protection from apoptosis, % (concentration not given with the values). INS-1E cytokine-induced death, ATP luminescence, 48 h; percent of positive-control rescue, neutral wells zero. actives 0.8% (n = 300,000);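 active means Every replicate reaches about 75%, or at least half do and their mean reaches it too, limit read from the data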;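 further: 0% = cytokine-treated negative control wells and 100% = positive control rescue; higher means more ATP so stronger rescue from cytokine killing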
# CSC inhib = cancer stem cell viability inhibitors, primary screen, luminescence | inhibition, % at 7.5 µM | cancer stem cell-like cells viability | actives 1.1% (n = 300,000); in the data active means inhibition above about 75%; tested in HMLE shEcad cells
# Mdm2 MdmX conf = Mdm2-MdmX complex disruptors, retested hits, confirmation, luminescence, single concentration. shares compounds with Mdm2 MdmX PPI. Mdm2-MdmX binding, luminescent assay. inhibition, % at 8 µM. actives 55% (n = 10,000); in the data active means inhibition above about 40%
# FLuc counter = full-length luciferase signal inhibition, confirmation, counter-screen for Mdm2/MdmX interaction inhibitor project, cell-based, single concentration, SaOS-2; shares compounds with Mdm2 MdmX PPI; SaOS-2 full-length luciferase counterscreen, luminescence; inhibition, % at 8 µM; actives 77% (n = 6,200);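 active means mean inhibition at 8 µM reaching about 37%, which flags the compound as non-specific, limit read from the data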;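 further: p53-null SaOS-2 cells with luciferase driven by a doxycycline-inducible promoter; compound on cells about two nights before reading with doxycycline added after day one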
# Gli-Sufu confirm = Gli-SUFU pathway antagonists, confirmation, single concentration, luciferase luminescence, Sufu-KO-LIGHT cells; shares compounds with Gli-Sufu antag; Gli luciferase reporter; inhibition, % at 5 µM; actives 40% (n = 2,500);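 active means mean inhibition at 5 µM reaching about 45%, limit read from the data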;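 further: plate controls were DMSO-treated cells for no effect and wells lacking cells for full effect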
# SufuKO cytotox = cytotoxicity in Sufu-KO-LIGHT cells, confirmation, cytotoxicity control for Gli-SUFU antagonist project, cell-based, ATP luminescence, single concentration. actives 32% (n = 2,500). shares compounds with Gli-Sufu antag. cytotoxicity, % at 5 µM;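 active means mean cytotoxicity at 5 µM above about 25%, limit read from the data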;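 further: cells exposed to compound overnight for roughly 16 to 18 hours; plate controls were DMSO wells with cells for no effect and medium without cells for full effect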
# Wnt3a cs = Wnt3a reporter signal inhibition, confirmation, counter-screen for Gli-SUFU antagonist project, Wnt-LIGHT cells, luminescence, single concentration; actives 20% (n = 2,500); AID 651995, 2013; Wnt3a-driven luciferase reporter; shares compounds with Gli-Sufu antag; inhibition, % at 6.25 µM;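 active means mean inhibition above about 25%, limit read from the data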
# * hit, by the source's call; . = not tested or not shown. The list is not random: actives were taken first. Their share in the collection is about 6.6%.
SMILES,Mdm2 MdmX PPI,MPTP inh,Gli-Sufu antag,NR3A LBD binder,Beta cell apopt,CSC inhib,Mdm2 MdmX conf,FLuc counter,others
COc1ccc(NC(=S)NNc2ccc(C(=O)O)cc2)cc1,9.1,-1.0,-9.2,2.7,.,4.2,.,.,
Cc1nn2c(N3CCOCC3)cc(C(C)(C)C)nc2c1-c1ccccc1,24.3,-0.4,4.2,-0.2,-7.2,2.0,.,.,
O=C(OCc1ccc(F)cc1)c1cc(S(=O)(=O)N2CCCCC2)ccc1N1CCOCC1,21.6,2.8,34.7,2.8,20.8,14.0,.,.,
Cc1ccc(NC(=O)c2nc(S(=O)(=O)Cc3ccccc3C)ncc2Cl)cc1C,100.2*,-2.5,2.6,-3.5,52.3,103.4*,70.3*,52.1*,
O=[N+]([O-])c1ccc(N2CCN(Cc3ccccc3)CC2)s1,-8.5,0.4,52.2,-1.4,6.6,-11.6,.,.,Gli-Sufu confirm=24.1;SufuKO cytotox=5.8;Wnt3a cs=-8.5
Cc1cc(NC(=O)CSc2nc(Cc3ccc(O)cc3)c(C)[nH]2)no1,-0.3,-0.9,52.8,-1.6,.,1.3,.,.,Gli-Sufu confirm=14.9;SufuKO cytotox=6.1;Wnt3a cs=-17.5
COc1ccc(Nc2ccc3c(c2)=NC2(CCCCC2)[N+]=3[O-])cc1,100.4*,8.0,17.5,-1.4,104.3*,52.2,59.2*,39.2*,
COc1ccc(-c2nn(-c3ccccc3)cc2/C=N/NC(=O)c2ccc(Br)o2)cc1,68.5*,5.9,51.6,-3.1,.,24.0,-37.8,.,Gli-Sufu confirm=63.0*;SufuKO cytotox=22.8;Wnt3a cs=-27.8
COc1cc(/C=C/C(=O)CC(=O)/C=C/c2ccc(O)c(OC)c2)ccc1O,54.5*,7.2,42.1,24.4*,.,94.3*,7.5,.,
Cc1sc2nc(C3CCCCC3)nc(SCC(=O)N3CC(=O)Nc4ccccc43)c2c1C,55.7*,4.2,7.5,-31.0,-7.2,-1.9,18.1,.,
Cc1ccc(Cc2cnc(NC(=O)c3ccco3)s2)cc1,-97.3,-0.1,-74.7,2.9,0.2,50.2,.,.,
c1ccc(-c2nnc(NC3=NCCC3)o2)cc1,-47.6,0.1,-47.2,-1.6,3.8,14.9,.,.,
CC(C)N(C(=S)Nc1cccc(S(=O)(=O)N(C)C)c1)c1ccccc1,-2.1,16.7,54.9,0.5,-6.7,-8.9,.,.,Gli-Sufu confirm=11.6;SufuKO cytotox=1.2;Wnt3a cs=-26.6
Cc1sc(NC(=O)Cn2[nH]c(=O)c3ccccc3c2=O)nc1-c1ccccc1,55.9*,2.5,14.2,-4.2,3.4,7.6,8.2,.,
COc1ccccc1N(C(=O)CCl)c1cn(C(C)=O)c2ccccc12,96.1*,1.4,44.8,0.9,4.8,16.7,100.1*,52.4*,
C=CCn1c(SCC(=O)Nc2cc(C)on2)nc2sc3c(c2c1=O)CCCC3,61.1*,-5.1,7.1,0.7,12.7,.,32.7,.,
CC(=O)N(C)C1=C(N2CCOCC2)C(=O)c2ccccc2C1=O,82.2*,3.9,23.2,-15.4,125.2*,.,85.7*,48.3*,
CCOC(=O)C(Cc1ccc(O)cc1)NC(=O)c1cc2c(cn1)[nH]c1ccccc12 (centres undefined),.,0.9,.,.,.,.,.,.,
CCc1nnc(NC(=O)C(NC(=O)c2ccccc2Cl)C(C)C)s1 (centres undefined),-15.1,8.9,2.4,-1.1,-6.4,-6.4,.,.,
C[C@@H]1CN([C@@H](C)CO)C(=O)c2cc(C3=CCCCC3)cnc2O[C@H]1CN(C)C(=O)Nc1cccc(F)c1,.,-0.1,.,.,.,.,.,.,
Cc1ccc(C)c2[nH]c(=O)c(CN(CCCN(C)C)C(=O)NCc3ccccc3)cc12,20.9,-5.8,-6.2,2.4,1.9,-2.7,.,.,
CCOCCOC(=O)C1=C(C)NC(=O)NC1c1cc2c(cc1Br)OCO2 (centres undefined),10.3,0.1,-1.2,-0.7,0.2,-0.1,.,.,
CCCSc1nc2c(cnn2-c2ccc(C)cc2)c(=O)[nH]1,50.2*,0.2,3.6,-0.5,0.6,35.1,11.8,.,
CNc1nc(NCc2ccccc2)c2ccccc2n1,65.6*,4.6,56.7*,-1.2,37.4,-16.0,24.1,.,Gli-Sufu confirm=39.7;SufuKO cytotox=14.7;Wnt3a cs=-10.2
Cc1oc(-c2ccc(Cl)cc2)nc1CN1CCC(C(=O)NCCCN2CCCC2=O)CC1,21.2,-1.3,4.0,1.7,-0.2,10.4,.,.,
SMILES,Mdm2 MdmX PPI,MPTP inh,Gli-Sufu antag,NR3A LBD binder,Beta cell apopt,CSC inhib,Mdm2 MdmX conf,FLuc counter,others
OC(CNCCc1ccccc1)COc1ccc(OCC(O)CNCCc2ccccc2)cc1 (centres undefined),98.6*,-4.4,4.5,-0.2,2.6,14.5,75.7*,47.0*,
COc1cc(NC(=S)N2CCN(C(c3ccccc3)c3ccccc3)CC2)cc(OC)c1,67.5*,0.4,21.2,-12.8,-13.0,14.0,29.1,.,
COc1cc2ccccc2cc1C(=O)Nc1sc2c(c1C(N)=O)CCN(C(C)C)C2,100.1*,0.5,.,.,111.9*,95.0*,42.2*,48.4*,
CCOc1cccc(/C=N/NC(=O)c2cc(-c3cccn3C)n[nH]2)c1O,62.9*,-0.5,11.2,-4.8,.,-6.0,62.5*,51.6*,
Cc1ccc(NC(=O)C2CC(=O)N(Cc3ccccc3)C2)nc1 (centres undefined),24.3,-0.3,23.8,-0.6,-12.5,.,.,.,
CCN1CCN(/C=N/c2nc3c(s2)CCCC3)CC1,57.3*,-1.0,52.7,-1.5,.,.,72.6*,91.4*,Gli-Sufu confirm=69.7*;SufuKO cytotox=21.9;Wnt3a cs=80.3*
COc1ccc2c(-c3ccc(OCCN4CCOCC4)cc3)c(-c3ccccc3OC)sc2c1,6.9,-0.7,-6.8,2.0,.,.,.,.,
Cc1cc2cc(CN(CC3CCCO3)C(=S)Nc3ccccc3)c(=O)[nH]c2cc1C (centres undefined),66.7*,2.0,62.8*,-4.6,8.8,2.7,56.5*,59.2*,Gli-Sufu confirm=79.9*;SufuKO cytotox=50.4*;Wnt3a cs=-1.4
Cc1cc(C)cc(NS(=O)(=O)c2ccc(-c3cnc(C4CC4)o3)cc2)c1,75.3*,2.1,55.5*,5.0,.,.,68.0*,68.8*,Gli-Sufu confirm=50.7*;SufuKO cytotox=56.7*;Wnt3a cs=-13.6
COC(C)(C)[C@@H](O)COc1c2ccoc2cc2oc(=O)ccc12,-7.4,-0.2,0.7,-1.3,5.6,-11.0,.,.,
Cc1cc(C)nc(/N=C(\N)Nc2ccc(-c3ccccc3)cc2)n1,51.5*,14.5,67.4*,-2.6,39.8,54.8,21.7,.,Gli-Sufu confirm=37.3;SufuKO cytotox=18.1;Wnt3a cs=-94.9
CN(Cc1ccccc1)C(=O)c1cccc(NC(=O)Cc2ccc(NC(=O)C3CCCN(C(=O)c4ccccc4)C3)cc2)c1 (centres undefined),.,-2.0,-2.4,-1.1,.,.,.,.,
